Reference: publication PMC7826789 (International Journal of Molecular Sciences, 2021)

Tested on: TGFBR2
Conditions: Compound Concentration (nM):1000
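Also: KINOMEscan scanMAX binding as percent activity remaining versus control; lower means stronger binding.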

Percent Control, 42%:
CC(C)COC(=O)c1ccc2c(c1)/C(=C/Nc1ccc(S(N)(=O)=O)cc1)C(=O)N2 [GW416981X]

Percent Control, 46%:
CCS(=O)(=O)c1ccc(OC)c(Nc2ncc(-c3cccc(OC)c3)o2)c1 [GW580509X]

Percent Control, 86%:
COc1ccc2cc(-c3c(-c4ccncc4)nc(-c4ccc(S(C)(=O)=O)cc4C)n3C)ccc2c1 [SB-633825]

Percent Control, 89%:
Cl.O=C(Nc1ccc(Oc2ccc3[nH]c(NC(=O)c4ccco4)nc3c2)cc1)Nc1cc(C(F)(F)F)ccc1F [GW683134A]

Percent Control, 92%:
COC(=O)Nc1nc2ccc(Oc3ccc(NC(=O)Nc4cc(C(F)(F)F)ccc4F)cc3)cc2s1.Cl [GW693917A]

Percent Control, 26%:
CN1CCN(C(=O)c2ccc(NC(=O)Nc3ccc(N(C)c4ccnc(Nc5ccc(CS(C)(=O)=O)cc5)n4)cc3)cc2)CC1.Cl [GW830263A]

Percent Control, 58%:
O=C1Nc2ccc(C(=O)c3ccco3)cc2C1=Cc1cc(Cl)c(O)c(Cl)c1 [GW406108X]

Percent Control, 75%:
CN(C)CCNC(=O)Nc1ccc(N(C)c2ccnc(Nc3ccc(CS(C)(=O)=O)cc3)n2)cc1.Cl [GW830900A]

Percent Control, 52%:
CCS(=O)(=O)c1ccc(OC)c(Nc2ncc(-c3cccc(F)c3)o2)c1 [GW621970X]
COc1ccc2c(-c3ccnc(Nc4cccc(OC(F)(F)F)c4)n3)cnn2n1 [GW810372X]

Percent Control, 87%:
COc1ccccc1-c1cc(/C=C2\C(=O)Nc3ncc(Br)cc32)cc(Br)c1O [GW442130X]
COc1cc(/C=N/Nc2ncnc3[nH]ncc23)ccc1O [GW578748X]

Percent Control, 100%:
COc1cc2ncnc(Nc3ccc4c(cnn4Cc4ccccc4)c3)c2cc1OC.Cl [GW282449A]
CC1=C(C(=O)Nc2ccc3[nH]ncc3c2)C(c2ccc3ccccc3c2)CC(=O)N1 (stereo not shown) [GSK270822A]
O=C(Nc1n[nH]c2nc(-c3ccc(O)cc3)c(Br)cc12)C1CC1 [SB-725317]
CN(C)c1cc2c(Nc3ccc4c(cnn4Cc4ccccc4)c3)ncnc2cn1 [GW282974X]
COc1ccc2[nH]c3c4[nH]c5ccc(OC)cc5c4c4c(c3c2c1)C(=O)NC4=O [GW296115X]
COc1cccc(-n2ncc3c(N/N=C/c4ccncc4)ncnc32)c1 [GW784752X]
CC1=C(C(=O)Nc2ccc3[nH]ncc3c2)C(c2ccc(Cl)c(Cl)c2)CC(=O)N1 (stereo not shown) [GSK299115A]
COc1ccc(COc2ccc(Cc3cnc(N)nc3N)cc2OC)cc1 [GW632580X]
NS(=O)(=O)c1ccc(N/N=C2\C(=O)Nc3ccc(Cl)cc32)cc1 [GW280670X]
COc1cccc(-c2c[nH]c3c(N/N=C/c4ccncc4)ncnc23)c1 [GW814408X]
NS(=O)(=O)c1ccc(N/N=C2\C(=O)Nc3ccc(-c4cnco4)cc32)cc1 [GW276655]
Cl.c1ccc(Cc2nc3ccc(Nc4ncnc5ccccc45)cc3[nH]2)cc1 [GR269666A]
C/C(Nc1ccc(S(N)(=O)=O)cc1)=C1/C(=O)Nc2ccccc21 [GW335962X]
COc1cc(N2CCN(C(C)C)CC2)ccc1Nc1nc(Nc2ccc(F)cc2C(=O)NC[C@@H](O)CO)c2cc[nH]c2n1 [GSK1392956A]
Nc1ncnc2occ(-c3ccc(NC(=O)Nc4cc(C(F)(F)F)ccc4F)cc3)c12 [GW770249X]
Cl.O=C(Nc1ccc(Oc2ccc3[nH]c(NC(=O)c4ccccc4)nc3c2)cc1)Nc1cc(C(F)(F)F)ccc1F [GW709042A]
CCc1ccc(Oc2nccc(-c3c(-c4ccc(F)cc4)ncn3C3CCNCC3)n2)cc1 [SB-242719]
COc1cc(C)c(N(C)C(=O)CN(C)C)cc1Nc1nc(Nc2cccc(F)c2C(N)=O)c2cc[nH]c2n1 [GSK2219385]
NS(=O)(=O)c1ccc(Nc2ncc(-c3ccccc3)o2)cc1 [GW572399X]
C[C@@H](Oc1cc(-n2cnc3ccc(OC4CCN(C)CC4)cc32)sc1C(N)=O)c1ccccc1Cl [GSK579289A]
COc1cc2ncn(-c3cc(O[C@H](C)c4ccccc4Cl)c(C(N)=O)s3)c2cc1OC [GSK237701A]
COc1cc(C=NNc2ncnc3c2cnn3-c2ccccc2)ccc1O [GW513184X]
NS(=O)(=O)c1ccc(N/N=C2\C(=O)Nc3ccc(C(=O)NCCc4c[nH]cn4)cc32)cc1 [GW300660X]
CCn1c(-c2nonc2N)nc2c(C#CC(C)(C)O)nc(OCCNC)cc21.Cl [GSK949675]
NS(=O)(=O)c1ccc(N/N=C2\C(=O)Nc3ccc(C(=O)NCc4ccncc4)cc32)cc1 [GW300657X]
Cl.O=S1CCN(Cc2ccc(-c3ccc4ncnc(Nc5ccc(OCc6ccccc6)c(F)c5)c4c3)o2)CC1 [GW576924A]
Cl.O=C(O[C@H]1CN[C@H](C#Cc2cc3ncnc(Nc4ccc5c(cnn5Cc5ccccc5)c4)c3s2)C1)N1CCOCC1 [GSK200398A]

Percent Control, 81%:
Cc1cc(O)cc(C)c1/C=C/c1cncc(C(N)=O)c1 [GW435821X]
